The values below come from PubChem BioAssay (EPA / NIEHS).

Usually AC50 stands for the midpoint of the concentration-response curve, whichever way the signal moves.

Results filed as inconclusive are left out. Active and inactive are the calls of the source. Rule for the calls, unless noted: active = hit-call score of the fitted dose curve at least 0.9, where 1 is the maximum; inactive = score below 0.9.

In assay [1] the target is human Thyroid Receptor alpha (THRa1), THRA (gene 7067) (UniProt P10827). The assay is described as follows: ATG_THRa1_TRANS: Attagene TRANS-FACTORIAL HepG2 Assay for human Thyroid Receptor alpha (THRa1) (AID 2283014; active = hit-call score of the fitted dose curve at least 0.9, where 1 is the maximum). The essentials:
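Transient HepG2 transfection, NR-Gal4 chimera driving GAL4-UAS reporters; 24 h compound exposure; total RNA, oligo(dT) RT, PCR, fluorescent primer extension, capillary electrophoresis. Upward direction vs DMSO control.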

Read-out in assay [2]: E-selectin (Homo sapiens) (UniProt P16581)
The assay is described as follows: BSK_3C_Eselectin: BioMAP Diversity Plus: 3C Assay for Eselectin Biomarker Activity (AID 2283015).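 For outcome: cell surface E-selectin protein quantified by ELISA 24 h after dosing.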 The following applies: primary human endothelial cells (HUVEC); actives raise or lower the signal. The essentials:
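HUVEC, 3C stimulation; compound exposure 24 h; E-selectin by ELISA; gain- or loss-of-signal fitted bidirectionally vs DMSO baseline.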

Read-out in assay [3]: Interleukin-1 alpha (IL1a), IL1A (gene 3552)
The assay is described as follows: BSK_BE3C_IL1a: BioMAP Diversity Plus: BE3C Assay for Interleukin-1 alpha (IL1a) Biomarker Activity (AID 2283016). The note with it: primary human bronchial epithelial cells; actives raise or lower the signal. The essentials:
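BE3C primary human bronchial epithelium; cpd 24 h; IL-1a by ELISA; bidirectional fit vs DMSO; parallel SRB (0.1% SRB, 10% TCA fix, 560 nm) for cytotoxicity.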

Read-out in assay [4]: Monocyte Chemoattractant Protein-1 (MCP1), CCL2 (gene 6347)
The assay is described as follows: BSK_4H_MCP1: BioMAP Diversity Plus: 4H Assay for Monocyte Chemoattractant Protein-1 (MCP1) Biomarker Activity (AID 2283018). The note with it: primary human endothelial cells (HUVEC); actives raise or lower the signal. The essentials: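 ELISA read-out of MCP-1 from human vascular endothelial primary cells taken at 24 hours after compound exposure. Activity was fitted in both directions relative to DMSO, which served as negative control.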

Read-out in assay [5]: Human Leukocyte Antigen - DR isotype (HLADR), HLA-DRA (gene 3122)
Nature of the assay: BSK_3C_HLADR: BioMAP Diversity Plus: 3C Assay for Human Leukocyte Antigen - DR isotype (HLADR) Biomarker Activity (AID 2283019).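 For outcome: ELISA of cell-surface HLA-DR on HUVEC 24 h after dosing.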 The note with it: primary human endothelial cells (HUVEC); actives raise or lower the signal. The essentials: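 HUVEC, 3C stimulation, 24 h post-dose; HLA-DR by ELISA; bidirectional curve fit vs DMSO baseline; gain or loss of signal scored.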

Read-out in assay [6]: Interleukin-8 (IL8), CXCL8 (gene 3576)
The assay is described as follows: BSK_3C_IL8: BioMAP Diversity Plus: 3C Assay for Interleukin-8 (IL8) Biomarker Activity (AID 2283020). The note with it: primary human endothelial cells (HUVEC); actives raise or lower the signal. The essentials:
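ELISA read-out of IL-8 from human umbilical vein endothelium, measured 24 h after chemical dosing. Activity is expressed relative to DMSO negative control, with both increases and decreases fitted.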

Read-out in assay [7]: Monokine induced gamma interferon (MIG), CXCL9 (gene 4283)
Nature of the assay: BSK_3C_MIG: BioMAP Diversity Plus: 3C Assay for Monokine induced gamma interferon (MIG) Biomarker Activity (AID 2283021).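 For AC50: MIG protein level measured by immunoassay in the treated endothelial cultures.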 The following applies: primary human endothelial cells (HUVEC); actives raise or lower the signal. The essentials: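 Read-out is ELISA detection of MIG on human umbilical vein endothelial cells, taken 24 h after dosing. Gain or loss of signal was scored relative to DMSO controls using bidirectional curve fitting.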

The target in assay [8] is human Vitamin D Receptor (VDR), VDR (gene 7421) (UniProt P11473). Nature of the assay: ATG_VDR_TRANS: Attagene TRANS-FACTORIAL HepG2 Assay for human Vitamin D Receptor (VDR) (AID 2283022; active = hit-call score of the fitted dose curve at least 0.9, where 1 is the maximum). The essentials:
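RT-PCR/capillary electrophoresis read-out of reporter mRNA induction in transiently transfected HepG2; 24 h dosing; chimeric NR-Gal4 (TRANS format); gain-of-signal fit against DMSO baseline.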

Assay [9] can be described thus: BSK_3C_SRB: Viability Assessment in the BioMAP Diversity Plus: 3C Assay (AID 2283023).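 Note: fitted both ways against DMSO so a hit may be signal rise or drop.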 The note with it: primary human endothelial cells (HUVEC). The essentials: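 HUVEC, 24 h post-dose; 10% TCA fix, 0.1% SRB stain, A560 nm. Bidirectional curve fit vs DMSO negative control.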
Read-out in assay [10]: Matrix Metallopeptidase 1 (MMP1), MMP1 (gene 4312)
Nature of the assay: BSK_BE3C_MMP1: BioMAP Diversity Plus: BE3C Assay for Matrix Metallopeptidase 1 (MMP1) Biomarker Activity (AID 2283024). The following applies: primary human bronchial epithelial cells; actives raise or lower the signal. The essentials:
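Human bronchial epithelial cells (BE3C system) exposed to compound for 24 h; MMP1 then quantified by ELISA. Activity was fitted in both directions relative to DMSO.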

Assay [11] in a line: BSK_3C_Vis: BioMAP Diversity Plus: 3C Assay for Morphology Visualization (AID 2283025).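 For AC50: light microscopy image of cell morphology used as background control.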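 Note: fitted both ways so gain or loss versus DMSO counts.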 The note with it: primary human endothelial cells (HUVEC). The essentials:
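Chemicals were added to primary human umbilical vein endothelium, cells were incubated 24 h, and morphology was then visualized by light microscopy. Gain or loss of signal was fitted bidirectionally relative to DMSO.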

The nature of assay [12]: BSK_4H_SRB: Viability Assessment in the BioMAP Diversity Plus: 4H Assay (AID 2283027).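 For AC50: curves fitted both ways versus DMSO so AC50 may be loss or gain.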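 Note: cells exposed to compound for 24 h before staining.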 The following applies: primary human endothelial cells (HUVEC). The essentials:
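Absorbance at 560 nm of SRB-stained total protein served as the viability read-out in confluent primary human umbilical vein endothelium 24 h after chemical treatment. Curves were fitted bidirectionally against DMSO as negative control.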

A short description of assay [13]: BSK_BE3C_SRB: Viability Assessment in the BioMAP Diversity Plus: BE3C Assay (AID 2283028).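 For AC50: fitted both ways so AC50 may mark signal gain or loss versus DMSO.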 The note with it: primary human bronchial epithelial cells. The essentials: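 Primary human bronchial epithelium; chemical dosing, 24 h; 10% TCA fix, 0.1% SRB stain, A560; bidirectional fit vs DMSO baseline.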
In assay [14] the target is Retinoic acid receptor RXR-alpha (Homo sapiens) (UniProt P19793). The assay is described as follows: ATG_RXRa_TRANS: Attagene TRANS-FACTORIAL HepG2 Assay for human Retinoid X Receptor alpha (RXRa) (AID 2283012; active = hit-call score of the fitted dose curve at least 0.9, where 1 is the maximum). The essentials: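 Transient transfection of human HepG2 with multiple GAL4-UAS reporter constructs; 24 h compound exposure; total RNA isolated, reverse-transcribed, PCR-amplified, 6-FAM labelled, HpaI-cut, resolved by capillary electrophoresis. Positive-direction fit versus DMSO.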
Sequence of Retinoic acid receptor RXR-alpha (Homo sapiens) (P19793 whole entry, looked up, the tested form may be a part): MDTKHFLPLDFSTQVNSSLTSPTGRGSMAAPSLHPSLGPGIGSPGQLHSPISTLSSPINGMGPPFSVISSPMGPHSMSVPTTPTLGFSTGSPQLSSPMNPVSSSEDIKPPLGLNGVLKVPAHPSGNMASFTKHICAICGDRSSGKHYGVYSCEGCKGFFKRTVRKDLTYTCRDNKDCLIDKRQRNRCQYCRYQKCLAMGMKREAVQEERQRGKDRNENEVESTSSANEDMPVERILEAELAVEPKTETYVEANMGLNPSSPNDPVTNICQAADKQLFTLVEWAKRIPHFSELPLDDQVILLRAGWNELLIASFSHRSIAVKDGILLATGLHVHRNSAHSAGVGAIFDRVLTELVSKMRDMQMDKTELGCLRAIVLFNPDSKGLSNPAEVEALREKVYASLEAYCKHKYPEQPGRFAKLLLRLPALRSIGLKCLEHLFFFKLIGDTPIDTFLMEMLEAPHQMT

Assay [15] addresses human Retinoid X Receptor beta (RXRb), RXRB (gene 6257) (UniProt P28702). Nature of the assay: ATG_RXRb_TRANS: Attagene TRANS-FACTORIAL HepG2 Assay for human Retinoid X Receptor beta (RXRb) (AID 2283013; active = hit-call score of the fitted dose curve at least 0.9, where 1 is the maximum). The essentials:
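Transfect HepG2 with GAL4-UAS multi-reporter constructs (chimeric NR-Gal4, TRANS format); dose compound 24 h; isolate RNA, RT-PCR, FAM primer extension, HpaI digest; quantify by capillary electrophoresis; positive direction vs DMSO.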

Read-out in assay [16]: Pselectin, SELP (gene 6403)
Nature of the assay: BSK_4H_Pselectin: BioMAP Diversity Plus: 4H Assay for Pselectin Biomarker Activity (AID 2283026). The following applies: primary human endothelial cells (HUVEC); actives raise or lower the signal. The essentials: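 ELISA read-out of P-selectin on human umbilical vein endothelium after 24 h of dosing. Values derive from bidirectional fitting relative to DMSO. Parallel SRB protein staining flagged overt cytotoxicity.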

Read-out in assay [17]: Monocyte Chemoattractant Protein-1 (MCP1), CCL2 (gene 6347)
Nature of the assay: BSK_3C_MCP1: BioMAP Diversity Plus: 3C Assay for Monocyte Chemoattractant Protein-1 (MCP1) Biomarker Activity (AID 2283017). The following applies: primary human endothelial cells (HUVEC); actives raise or lower the signal. The essentials:
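HUVEC, 3C system; 24 h chemical exposure; MCP-1 by ELISA; bidirectional curve fit vs DMSO baseline.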

Sequence of E-selectin (Homo sapiens) (P16581 whole entry, looked up): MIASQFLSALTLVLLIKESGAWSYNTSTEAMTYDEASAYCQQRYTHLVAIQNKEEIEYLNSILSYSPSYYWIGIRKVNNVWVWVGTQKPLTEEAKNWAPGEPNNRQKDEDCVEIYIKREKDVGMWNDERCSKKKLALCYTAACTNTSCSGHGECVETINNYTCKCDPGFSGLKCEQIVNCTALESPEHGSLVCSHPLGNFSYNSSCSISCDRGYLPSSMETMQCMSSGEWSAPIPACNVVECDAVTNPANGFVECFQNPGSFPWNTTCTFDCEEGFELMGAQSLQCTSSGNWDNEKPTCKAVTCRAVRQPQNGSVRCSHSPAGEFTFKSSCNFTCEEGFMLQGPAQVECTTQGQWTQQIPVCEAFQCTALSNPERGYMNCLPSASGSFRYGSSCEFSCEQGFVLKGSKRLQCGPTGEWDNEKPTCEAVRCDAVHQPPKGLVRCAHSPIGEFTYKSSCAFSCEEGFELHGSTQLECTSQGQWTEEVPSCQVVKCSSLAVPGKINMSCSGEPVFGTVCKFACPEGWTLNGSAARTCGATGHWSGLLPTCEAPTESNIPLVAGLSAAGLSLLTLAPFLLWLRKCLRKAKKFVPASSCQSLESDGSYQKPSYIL
Sequence of human Vitamin D Receptor (VDR), VDR (gene 7421) (P11473 whole entry, looked up, the tested form may be a part): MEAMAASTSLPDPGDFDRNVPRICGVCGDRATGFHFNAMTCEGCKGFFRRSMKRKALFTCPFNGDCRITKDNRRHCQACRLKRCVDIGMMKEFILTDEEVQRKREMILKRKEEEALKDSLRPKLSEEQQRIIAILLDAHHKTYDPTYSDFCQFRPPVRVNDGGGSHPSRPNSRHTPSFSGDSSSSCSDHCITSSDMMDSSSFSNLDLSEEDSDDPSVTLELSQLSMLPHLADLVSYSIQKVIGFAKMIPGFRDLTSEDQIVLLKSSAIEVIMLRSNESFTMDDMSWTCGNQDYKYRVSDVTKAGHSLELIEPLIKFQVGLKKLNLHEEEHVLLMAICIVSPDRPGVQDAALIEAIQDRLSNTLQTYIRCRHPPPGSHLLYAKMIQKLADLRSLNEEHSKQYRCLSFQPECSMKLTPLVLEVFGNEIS
Sequence of human Thyroid Receptor alpha (THRa1), THRA (gene 7067) (P10827 whole entry, looked up, the tested form may be a part): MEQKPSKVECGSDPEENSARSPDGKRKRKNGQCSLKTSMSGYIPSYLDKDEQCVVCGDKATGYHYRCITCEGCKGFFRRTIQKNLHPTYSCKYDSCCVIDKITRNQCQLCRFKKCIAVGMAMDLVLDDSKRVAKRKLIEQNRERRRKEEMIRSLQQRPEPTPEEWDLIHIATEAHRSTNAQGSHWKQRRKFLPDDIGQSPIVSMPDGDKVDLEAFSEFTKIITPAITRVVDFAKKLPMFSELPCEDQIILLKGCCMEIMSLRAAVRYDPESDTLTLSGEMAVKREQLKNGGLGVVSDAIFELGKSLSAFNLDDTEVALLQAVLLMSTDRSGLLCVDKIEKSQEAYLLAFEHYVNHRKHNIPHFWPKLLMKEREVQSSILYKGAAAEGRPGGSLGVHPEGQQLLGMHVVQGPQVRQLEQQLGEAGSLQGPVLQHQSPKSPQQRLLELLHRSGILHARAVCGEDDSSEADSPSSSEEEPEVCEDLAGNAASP
Sequence of human Retinoid X Receptor beta (RXRb), RXRB (gene 6257) (P28702 whole entry, looked up, the tested form may be a part): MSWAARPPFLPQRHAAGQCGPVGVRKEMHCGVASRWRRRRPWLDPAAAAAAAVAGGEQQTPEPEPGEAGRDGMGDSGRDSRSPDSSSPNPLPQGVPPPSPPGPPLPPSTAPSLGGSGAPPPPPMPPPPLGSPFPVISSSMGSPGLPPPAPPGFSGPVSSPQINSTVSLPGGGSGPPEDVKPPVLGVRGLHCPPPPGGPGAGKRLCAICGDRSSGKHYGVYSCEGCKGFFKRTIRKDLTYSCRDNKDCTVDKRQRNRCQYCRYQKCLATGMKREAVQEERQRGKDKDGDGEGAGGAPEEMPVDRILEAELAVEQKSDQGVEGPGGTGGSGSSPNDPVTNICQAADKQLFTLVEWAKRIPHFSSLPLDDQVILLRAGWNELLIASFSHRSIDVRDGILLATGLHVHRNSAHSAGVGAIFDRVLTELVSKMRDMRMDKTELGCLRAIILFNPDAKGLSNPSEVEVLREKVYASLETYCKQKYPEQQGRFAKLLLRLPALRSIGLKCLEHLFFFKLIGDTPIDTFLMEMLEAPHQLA

Turning to `O=C(OC1CCCCC1)c1ccccc1C(=O)OC1CCCCC1`, the compound was classed as inactive in assay [1], in [7], in assay [8] and in assay [13]. The AC50 is 11.3 µM (active) in assay [2]; 11.6 µM (active) in assay [3]; 8.94 µM (active) in [4]; 8.72 µM (active) in assay [5]; 8.46 µM (active) in assay [6]; 10.9 µM (active) in assay [9]. Further, the AC50 in assay [10] is 4.58 µM (active); in assay [11], 5.63 µM (active); in [12], 13 µM (active).

For `Cc1ccc(N)cc1Cl`, the call in assay [14] and in assay [8] was inactive.

As to `NC(=S)Nc1ccccc1`, the call in [14], in assay [2], in assay [3], in [4], in assay [5] and in [6] was inactive. In addition, the outcome in assay [7], in assay [8], in [9], in assay [10], in assay [11] and in [12] was inactive. Besides, the outcome in assay [13] was inactive.

On to `O=C(O)Cc1ccccc1`, for which the compound was called inactive in assay [14] and in assay [8].

In the case of `CC(=[OH+])/C=C(/C)[O-].CC(=[OH+])/C=C(/C)[O-].CC(=[OH+])/C=C(/C)[O-].[Fe]`, the compound was classed as inactive in [1].

With `CCN(CC)C(=O)Cl`, the compound was called inactive in assay [15].

Take `O=Cc1cccc(Oc2ccccc2)c1`: the call in assay [1], in assay [2], in [3], in [4], in [5] and in assay [6] was inactive. For the same compound, the outcome in assay [7], in assay [8], in [9], in assay [10], in assay [11] and in assay [12] was inactive. The outcome in assay [13] was inactive.

Take `C[C@H]1CCCC(=O)CCC/C=C/c2cc(O)cc(O)c2C(=O)O1`: the call in [1] was inactive.

For `CC(=O)[O][Hg][c]1ccccc1`, the AC50 was 14.8 µM (active) in assay [15]; 3.04 µM (active) in assay [2]; 2.57 µM (active) in assay [3]; 1.03 µM (active) in assay [4]; 0.317 µM (active) in assay [5]; 6 µM (active) in [6]. For the same compound, the AC50 in [7] is 2.73 µM (active); in [9] it was 0.146 µM (active); in [10], 2.93 µM (active); in assay [11] it was 0.954 µM (active); in assay [16], 1.29 µM (active); in [12], 1.68 µM (active). For the same compound, the AC50 in assay [13] is 1.88 µM (active). The call in assay [1] was inactive.

With `CCOP(=S)(OCC)SCCS(=O)(=O)CC`, the compound was called inactive in [14], in assay [1], in [2], in assay [3], in assay [4] and in [5]. Also, the result in [6], in [7], in assay [8], in [9], in assay [10] and in assay [11] was inactive. Also, the outcome in assay [16], in assay [12] and in assay [13] was inactive.

With `C=CC#N`, the outcome in assay [8] was inactive.

As for `CC1(C)CCC(Cc2ccc(Cl)cc2)C1(O)Cn1cncn1` (stereo not given), the result in assay [14], in assay [1] and in [8] was inactive.

With `O=[N+]([O-])c1ccc(O)c([N+](=O)[O-])c1`, the outcome in assay [14], in assay [1], in assay [2], in assay [3], in assay [17] and in assay [4] was inactive. The result in assay [6], in [7], in assay [9], in [10], in assay [11] and in assay [12] was inactive. The outcome in [13] was inactive. For the same compound, the AC50 in assay [5] is 28 µM (active).

As to `CC(=O)OC(c1ccccc1)C(Cl)(Cl)Cl` (stereo not given), the compound was called inactive in assay [14], in [1], in assay [2], in [3], in assay [4] and in assay [5]. Besides, the outcome in assay [6], in assay [7], in [9], in assay [10], in assay [12] and in assay [13] was inactive.

For the compound `COC(=O)Cc1ccccc1`, the compound was called inactive in assay [14], in assay [2], in assay [3], in [17], in [4] and in [5]. For the same compound, the result in assay [6], in [7], in assay [8], in assay [9], in [10] and in assay [16] was inactive. Besides, the result in [12] and in assay [13] was inactive.

`COc1cccc(C=O)c1`: the call in assay [8] was inactive.
